Experimental data published in PubChem BioAssay (NCI).
This is part of a sample that, as a whole, favours compounds with a hit. Of some 83,000 tested, about 20% had one in any assay.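 Values shown are percent growth following 48 h exposure of cells in 96-well plates to a single concentration of compound; below 10 was considered active.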 Values without a mark were called inactive. Activity calls are given as the source filed them.

Experiments:
Assay in all cases: NCI-60 one-dose screen, 48 h (100 = growth as untreated, 0 = no growth, -100 = all killed)
Details in all cases: 10 µM
[1] = tested on: T-47D breast
[2] = tested on: BT-549 breast
[3] = tested on: MDA-MB-435 melanoma
[4] = tested on: SW-620 colon
[5] = tested on: MCF7 breast
[6] = tested on: HCT-116 colon
[7] = tested on: HCC-2998 colon
[8] = tested on: KM12 colon

Structure (SMILES) | growth [1] | growth [2] | growth [3] | growth [4] | growth [5] | growth [6] | growth [7] | growth [8]
Cc1c[nH]c(=O)n(Cc2nnc(CCC(=O)c3nc4ccccc4[nH]3)o2)c1=O | 34.3% | 18.9% | -45.8% (active) | 28.9% | 9.44% (active) | 6.25% (active) | -27.9% (active) | 4.98% (active)
O=C1/C=C/[C@@H](O)[C@@H]2C[C@@H](O)C[C@H]2/C=C/CCC[C@H](C(F)(F)F)O1 | -57.2% (active) | 15.8% | 6.68% (active) | -23.1% (active) | -64.2% (active) | -30.4% (active) | -36.5% (active) | 30%
CCCCC1(O)CCCCC1 | 91.5% | 95.5% | 106% | 102% | 101% | 102% | 103% | 96.8%
Brc1ccc2c(c1)-c1ccccc1C1=NCCN12 | -0.518% (active) | 11% | 1.68% (active) | -34.3% (active) | -5.53% (active) | -12.6% (active) | 13.5% | 10.9%
Cc1c(C(N)=O)sc2c1c(=O)n(Cc1ccccc1)c1nnc(-c3ccc(Br)cc3)n21 | 20.9% | 22.6% | 39% | 33.1% | 21.5% | 12.4% | 25% | 25.6%
COc1ccc(-c2cc(-c3ccc(Cl)cc3)nc(SCCCCCCC(=O)NO)n2)cc1OC | 36.1% | 79.6% | 69.1% | 46.3% | 24.6% | 41.8% | 80.3% | 69.4%
COc1ccc(C2=Cn3c(CCC(=O)c4nc5ccccc5[nH]4)nnc3SC2)cc1 | 81% | 104% | 90.3% | 129% | 84.6% | 71.4% | 127% | 98.6%
CCC(=O)OC1CCC2C3CCC(=O)OC3C(C)(CCC(=O)O)CC12C (stereo unspecified) | 37.7% | -8.83% (active) | -15.3% (active) | -11.3% (active) | 30.9% | 5.1% (active) | 5.22% (active) | 25.7%
COc1ccc(-c2nn(-c3cccc(Cl)c3)cc2-c2cc(-c3ccccc3)[nH]c(=O)c2C#N)cc1 | 27.6% | 3.07% (active) | 81.5% | 67.7% | 52.9% | 15.6% | 49.9% | 69.8%
CC1CCCC(C(=O)O)C1C(=O)O (stereo unspecified) | 90.9% | 95.9% | 102% | 98.9% | 103% | 99.5% | 92.9% | 106%
Oc1ccc(/C=N/N=C2c3ccccc3-c3ccccc32)c(O)c1 | 42.8% | 78.4% | 21.5% | 75.4% | 43.3% | 66.1% | 80.9% | 52.2%
O=C1c2c(c(=O)[nH]c3ccccc23)CCN1Cc1ccccc1 | 86.1% | 87.1% | 110% | 105% | 97.5% | 94.8% | 111% | 114%
CC(C)CCN(CCC(C)C)CC(=O)Nc1ccc(S(=O)(=O)c2ccc(NC(=O)CN(CCC(C)C)CCC(C)C)cc2)cc1 | 52.7% | 42.2% | 65.7% | -1.98% (active) | 15.3% | -54.2% (active) | 95.8% | 54.5%
O=C(O)Cc1ccc(O)c(O)c1 | 83.2% | 88.3% | 103% | 103% | 91% | 105% | 92.2% | 98.6%
Cc1ccc(C(=O)C2C(=O)C3CCC2C3)cc1 (stereo unspecified) | 108% | 105% | 100% | 104% | 97.5% | 108% | 106% | 107%
CN1CCN(CCCn2c(=O)c3sc4ncccc4c3n3nnc(-c4ccccc4)c23)CC1 | -75.4% (active) | 50.1% | -75.8% (active) | -65.5% (active) | 5.32% (active) | -59.2% (active) | -5.79% (active) | 16.4%

Structure (SMILES) | growth [1] | growth [2] | growth [3] | growth [4] | growth [5] | growth [6] | growth [7] | growth [8]
COc1ccc(/C(=N\N)C(=O)c2ccccc2)cc1 (tested in a mixture with another compound) | 83.7% | 108% | 92.7% | 107% | 92.4% | 103% | 98.1% | 102%
COCCn1cc(-c2nc(-c3cccnc3)cs2)c2cc(F)ccc21 | 87.7% | 93% | 79.9% | 99.4% | 102% | 102% | 102% | 69.4%
CC(=O)Nc1ccc2c(c1)C(=O)c1cccc(C(=O)O)c1-2 | 99.3% | 117% | 102% | 99.8% | 105% | 105% | 102% | 120%
CCOc1ccccc1/C=N\N=C\c1ccccc1O | 78.5% | 84.2% | 107% | 105% | 84.2% | 98.8% | 102% | 95.3%
CC[C@@H](C(=O)[C@H](C)[C@H](O)[C@@H](C)[C@H]1O[C@H]([C@@H](CC)C(=O)N(CC)CC)CC[C@H]1C)C1O[C@]2(C=C[C@@H](O)[C@]3(CC[C@@](C)([C@H]4CC[C@](O)(CC)[C@H](C)O4)O3)O2)[C@H](C)C[C@@H]1C (stereo partly specified) | 17% | 37.1% | 26.3% | 18.5% | 10.4% | 10.8% | 22.1% | 29.6%
Cc1cn(-c2cccc(NC(=O)c3ccc(C)c(Nc4nccc(-c5cccnc5)n4)c3)c2)cn1 | 46% | -39.4% (active) | -27.8% (active) | 20.2% | -24.6% (active) | -87.4% (active) | 41.7% | -94.9% (active)
OCCn1cccn1 | 102% | 110% | 102% | 101% | 116% | 110% | 97.1% | 102%
COc1ccc(-c2onc(N)c2-c2cc(OC)c3c(c2)OCO3)cc1 | 19.3% | 42.6% | -24.1% (active) | 16.8% | 8.88% (active) | 15.5% | 52.1% | 21.8%
COc1ccc2nc(-c3ccc(Cl)cc3)cc(-c3nnc(SC/C(=N\O)c4ccccc4)n3-c3ccccc3)c2c1 | 63.5% | 90.8% | 83.1% | 90.5% | 69.3% | 67.9% | 115% | 69.2%
O=C(Nc1ccc(F)cc1)c1cc2ccccc2cc1O | 46.3% | 72.4% | 86.3% | 90.9% | 58.5% | 77.9% | 104% | 69.2%
O=C(Nc1ccc2c(O)cc(S(=O)(=O)O)cc2c1)c1ccc([N+](=O)[O-])cc1 | 86% | 94.3% | 106% | 100% | 96.3% | 94.1% | 108% | 97.2%
Cc1nc2n(c(=O)c1CCN1CCC(c3noc4cc(F)ccc34)CC1)CCC[C@@H]2O | 84.1% | 99.4% | 98.8% | 101% | 84.7% | 99.5% | 109% | 99.9%
CCOC(=O)c1cc(C(=O)c2cc(OC)c(OC)c(OC)c2)n2ccc(-c3cc[n+](CC(=O)c4cc(OC)c(OC)c(OC)c4)cc3)cc12 | 50.1% | -10.9% (active) | 68.7% | -64.8% (active) | -29.3% (active) | -61.2% (active) | 109% | 45.3%
C=CCn1c(SCC(=O)Nc2ccc(C(=O)/C=C/c3ccc(OC)cc3)cc2)nnc1-c1ccc(OC)c(OC)c1 | 58.3% | 75.8% | 86.7% | 97.2% | 43.5% | 55.5% | 94.6% | 87.9%
COc1cc2c(cc1NC(=O)C(F)(F)F)-c1ccc(NC(=O)C(F)(F)F)cc1C2 | 83.8% | 98.7% | 99.6% | 98.1% | 94.2% | 97.1% | 105% | 97.3%
CCC1NC(=O)c2cc(S(N)(=O)=O)c(Cl)cc2N1 (stereo unspecified) | 104% | 114% | 101% | 108% | 106% | 115% | 105% | 113%
